OPRM1-OPRD1 inv: inverse agonists of MOR-DOR heterodimerization, primary screen, cell-based, luminescence. cell-based MOR-DOR heterodimer luminescence, inverse agonism. Mu-type opioid receptor (Homo sapiens) + Delta-type opioid receptor (Homo sapiens), …. 340,000 tested, 0.21% active. inhibition, % at 9.3 µM; in the data active means inhibition above about 22%, passing the limit was not always enough
HTR5A ag: HTR5A agonists in luminescence cell assay, primary screen, counter-screen for OPRM1-OPRD1 heterodimer agonist project, full-deck HTS. 5-hydroxytryptamine receptor 5A (Homo sapiens), P47898. cell-based. activation, % at 9.3 µM. 340,000 tested, 0.61% active. AID 504692, 2011; in the data active means activation mostly above about 9.5%, no sharp cut-off; inactive means mostly below about 7.6%
Target sequence (P47898 whole entry, looked up): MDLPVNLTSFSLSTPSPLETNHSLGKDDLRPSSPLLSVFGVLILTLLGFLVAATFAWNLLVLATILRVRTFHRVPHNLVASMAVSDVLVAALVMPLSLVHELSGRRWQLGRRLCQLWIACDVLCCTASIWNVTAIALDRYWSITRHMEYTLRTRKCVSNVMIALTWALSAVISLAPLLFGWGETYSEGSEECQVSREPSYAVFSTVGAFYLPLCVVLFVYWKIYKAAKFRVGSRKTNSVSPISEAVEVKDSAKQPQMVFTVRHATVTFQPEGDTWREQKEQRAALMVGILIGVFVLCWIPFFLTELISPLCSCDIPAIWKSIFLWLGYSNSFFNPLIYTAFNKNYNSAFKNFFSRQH
OPRM1-OPRD1 ag: agonists of OPRM1-OPRD1 heterodimerization, primary screen, cell-based, luminescence; cells; activation, % at 9.3 µM; 340,000 tested, 0.3% active; AID 504326, 2011
HTR5A inv ctr: HTR5A inverse agonists in luminescence cell assay, primary screen, counter-screen for OPRM1-OPRD1 heterodimer inverse agonist project, full-deck HTS | 5-hydroxytryptamine receptor 5A (Homo sapiens), P47898 | inhibition, % at 9.3 µM | AID 504634, 2011 | 340,000 tested, 0.083% active | HTR5A cell line, inverse agonism; in the data active means inhibition mostly above about 23%, no sharp cut-off; inactive means mostly below about 18%
MOR-DOR ag conf: agonists of MOR-DOR heterodimerization, confirmation, cell-based, luminescence; shares compounds with OPRM1-OPRD1 ag; cells, luminescence complementation; activation, % at 9.3 µM; 830 tested, 45% active; AID 504904, 2011
HTR5A ag ctr2: HTR5A agonists in cells, counter-screen for OPRM1-OPRD1 heterodimer agonist project, cell-based, luminescence | shares compounds with OPRM1-OPRD1 ag | HTR5A agonist counterscreen | activation, % at 9.3 µM | 830 tested, 8% active; in the data active means activation above about 17%
Hits are given with their value. Hits are enriched below; roughly 1.1% of the tested compounds scored in any of these assays. Unless noted, no stated cut-off is given here; in the data, active means activation above about 18%; inactive means the rest.

`C[C@H]1O[C@@H](O[C@H]2[C@@H](O)C[C@H](O[C@H]3[C@@H](O)C[C@H](O[C@H]4CC[C@@]5(C)[C@H](CC[C@@H]6[C@@H]5C[C@@H](O)[C@]5(C)[C@@H](C7=CC(=O)OC7)CC[C@]65O)C4)O[C@@H]3C)O[C@@H]2C)C[C@H](O)[C@@H]1O` gave OPRM1-OPRD1 inv inactive, HTR5A ag inactive, OPRM1-OPRD1 ag 64.9, HTR5A inv ctr inactive, MOR-DOR ag conf inactive and HTR5A ag ctr2 104.6.
Screening O=C(Nc1ccc(N2CCN(C(=O)c3ccc(Cl)cc3)CC2)cc1)c1ccc(Br)o1 returned OPRM1-OPRD1 inv inactive, HTR5A ag inactive, OPRM1-OPRD1 ag inactive and HTR5A inv ctr inactive.
Screening COc1cccc(CNC(=O)Cc2ccc(-c3ccccc3)cc2)c1 returned OPRM1-OPRD1 inv inactive, HTR5A ag inactive, OPRM1-OPRD1 ag inactive and HTR5A inv ctr inactive.
Screening COC(=O)C1=C(C)N(Cc2ccccc2)C(=NCCc2c[nH]c3ccccc23)N[C@H]1c1cccc(C(F)(F)F)c1 returned OPRM1-OPRD1 inv inactive, HTR5A ag inactive, OPRM1-OPRD1 ag 22, HTR5A inv ctr inactive, MOR-DOR ag conf inactive and HTR5A ag ctr2 inactive.
O=C(c1ccc(-c2cccc(C(F)(F)F)c2)o1)N1CCN(c2ccccc2O)CC1 was read as OPRM1-OPRD1 inv inactive, HTR5A ag inactive, OPRM1-OPRD1 ag inactive and HTR5A inv ctr inactive.
`COCCCNC(=O)CC1C[C@H](C(=O)N(C(C)C)C(C)C)[C@@]2(C)c3[nH]c4ccccc4c3CCN2C1=O` (stereo not given in full) gave OPRM1-OPRD1 inv inactive, HTR5A ag inactive, OPRM1-OPRD1 ag inactive and HTR5A inv ctr inactive.
Screening O=C(NCC1CCCO1)c1nn2c(C(F)(F)F)cc(-c3ccc(Br)o3)nc2c1Br (stereo not given) returned OPRM1-OPRD1 inv inactive, HTR5A ag inactive, OPRM1-OPRD1 ag inactive and HTR5A inv ctr inactive.
CCCCNC(=S)NNC(=O)CCn1cc(C)cn1 was read as OPRM1-OPRD1 inv inactive, HTR5A ag inactive, OPRM1-OPRD1 ag inactive and HTR5A inv ctr inactive.
`O=C(COC(=O)/C=C/c1ccco1)Nc1ccccc1` gave OPRM1-OPRD1 inv inactive, HTR5A ag inactive, OPRM1-OPRD1 ag inactive and HTR5A inv ctr inactive.
For CCCc1ccc(NC(=O)C2CCCN(c3cnccn3)C2)cc1 (stereo not given) the results were OPRM1-OPRD1 inv inactive, HTR5A ag inactive, OPRM1-OPRD1 ag inactive and HTR5A inv ctr inactive.
`CC1Cc2ccccc2N1C(=O)c1cc2cccnc2n(C)c1=O` (stereo not given) gave OPRM1-OPRD1 inv inactive, HTR5A ag inactive, OPRM1-OPRD1 ag inactive and HTR5A inv ctr inactive.
For CCOc1ccc(C(=O)NN2CCOCC2)cc1 the results were OPRM1-OPRD1 inv inactive, HTR5A ag inactive, OPRM1-OPRD1 ag inactive and HTR5A inv ctr inactive.
Screening O=C(c1sc2ccccc2c1Cl)N(Cc1ccco1)C1CCS(=O)(=O)C1 (stereo not given) returned OPRM1-OPRD1 inv inactive, HTR5A ag inactive, OPRM1-OPRD1 ag 53, HTR5A inv ctr inactive, MOR-DOR ag conf 54 and HTR5A ag ctr2 inactive.
Screening CC1=CC(C)(C)N=C(Nc2nc(C)c3cc(C)cc(C)c3n2)N1 returned OPRM1-OPRD1 inv inactive, HTR5A ag inactive, OPRM1-OPRD1 ag 18.8, HTR5A inv ctr inactive, MOR-DOR ag conf 21.1 and HTR5A ag ctr2 inactive.
CN(C)CCCN(C(=O)c1ccc(S(=O)(=O)N(C)C2CCCCC2)cc1)c1nc2ccc(Br)cc2s1 was read as OPRM1-OPRD1 inv inactive, HTR5A ag inactive, OPRM1-OPRD1 ag inactive and HTR5A inv ctr inactive.
For CCN1CCN(CC(O)COc2ccc(Cl)cc2)CC1 (stereo not given) the results were OPRM1-OPRD1 inv inactive, HTR5A ag inactive, OPRM1-OPRD1 ag inactive and HTR5A inv ctr inactive.
`COc1ccc(C(CNC(=O)CCOc2ccccc2)N(C)C)cc1` (stereo not given) gave OPRM1-OPRD1 inv inactive, HTR5A ag inactive, OPRM1-OPRD1 ag 31.7, HTR5A inv ctr inactive, MOR-DOR ag conf 360.9 and HTR5A ag ctr2 inactive.
Cc1cc2[nH]c3c4ccccc4nc(C)c3c2cc1C was read as OPRM1-OPRD1 inv inactive, HTR5A ag inactive, OPRM1-OPRD1 ag 35, HTR5A inv ctr inactive, MOR-DOR ag conf 68 and HTR5A ag ctr2 inactive.

Screening data deposited in PubChem BioAssay by The Scripps Research Institute Molecular Screening Center.
